Compounds with a hit are over-represented: about 3% of the library has one in this group of screens.
ABHD5-PLIN5 inh – blocks binding of human ABHD5 to perilipin-5 | Q00G26+Q8WTS1 | Split G. princeps luciferase complementation, luminescence, 4 h | inhibition, % at 4 µM | actives 0.78% (n = 360,000) | AID 602281;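 active = inhibition above the mean inhibition across every tested compound plus 3 SD, cut at about 22% in these data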;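 note: 0% = DMSO only wells and the 100% control is not disclosed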
Target sequence (Q00G26 whole entry, looked up): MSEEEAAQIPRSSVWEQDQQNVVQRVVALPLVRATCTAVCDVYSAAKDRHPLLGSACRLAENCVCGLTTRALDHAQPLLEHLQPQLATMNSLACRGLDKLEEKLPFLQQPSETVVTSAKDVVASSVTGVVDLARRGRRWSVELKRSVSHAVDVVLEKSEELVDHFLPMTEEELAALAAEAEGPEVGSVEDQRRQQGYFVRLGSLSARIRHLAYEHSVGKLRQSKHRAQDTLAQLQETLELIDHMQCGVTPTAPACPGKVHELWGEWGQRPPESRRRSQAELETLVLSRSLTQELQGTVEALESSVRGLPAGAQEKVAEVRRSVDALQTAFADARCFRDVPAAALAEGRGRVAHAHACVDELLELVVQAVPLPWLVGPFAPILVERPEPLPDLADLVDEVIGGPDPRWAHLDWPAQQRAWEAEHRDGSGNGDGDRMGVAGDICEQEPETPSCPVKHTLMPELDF
Target sequence (Q8WTS1 whole entry, looked up): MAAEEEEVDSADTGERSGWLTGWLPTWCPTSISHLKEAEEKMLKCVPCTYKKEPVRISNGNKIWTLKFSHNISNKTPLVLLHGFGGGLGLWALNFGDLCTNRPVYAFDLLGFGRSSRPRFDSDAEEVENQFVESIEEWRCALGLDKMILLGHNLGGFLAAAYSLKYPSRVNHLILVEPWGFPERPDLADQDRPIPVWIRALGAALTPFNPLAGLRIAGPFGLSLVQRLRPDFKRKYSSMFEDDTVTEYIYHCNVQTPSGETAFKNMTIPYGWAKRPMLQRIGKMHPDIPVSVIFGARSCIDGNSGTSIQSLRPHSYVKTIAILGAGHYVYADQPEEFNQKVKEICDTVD
MITF TRPM1 inh – inhibitors of MITF-driven TRPM1 promoter in melanoma cells | SK-MEL-5 TRPM1 promoter luciferase, 24 h | inhibition, % at 12.5 µM | actives 0.83% (n = 330,000) | AID 488899;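 active = mean inhibition across replicates of 60% or more, whatever share of single replicates reaches that level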
Peg3 promoter – reduces Peg3 promoter-driven luciferase expression in HeLa; inhibition, % at 20 µM; actives 1.7% (n = 360,000); HeLa PEG-Prom luciferase reporter, luminescence, overnight; AID 588405;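 active = inhibition of at least 50% at 20 µM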
Shn3 3UTR inh – Schnurri-3 reporter inhibition in Clone20 osteoblasts | Clone20 osteoblast Shn3 3'UTR firefly luciferase, 24 h | inhibition, % at 12.5 µM | actives 0.52% (n = 360,000) | AID 588674;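 active = mean inhibition of at least 75% with every replicate also reaching 75%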;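 note: 0% = median of neutral control wells and 100% = pilot-screen positive control compound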
EWS-Fli block – inhibitors of EWS/Fli oncoprotein transcriptional activity; AID 651661; A673 NR0B1-luciferase reporter, viability-normalised; inhibition, % at 12.6 µM; actives 0.67% (n = 350,000);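 active = mean inhibition of at least 50% after viability correction, with every replicate also passing that limit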;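 note: firefly luciferase signal divided by Alamar Blue viability fluorescence both relative to DMSO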
PAX8 inh HTS – PAX8 transcriptional activity inhibition; RMG-I TPO-luciferase reporter, SteadyGlo, 24 h; inhibition, % at 12.6 µM; actives 1.2% (n = 360,000); AID 652154;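 active = mean replicate inhibition at least 60% with every replicate also reaching 60%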;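 note: luciferase light reporting Pax8 driven TPO promoter activity; plate controls were median of neutral control wells for no effect and mitoxantrone controls for full effect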
An asterisk follows results filed as active; ? = inconclusive; · = no result shown; ! = not confirmed by another sample.

SMILES	ABHD5-PLIN5 inh	MITF TRPM1 inh	Peg3 promoter	Shn3 3UTR inh	EWS-Fli block	PAX8 inh HTS
CCOc1ccc(CCN2C(=S)N([C@@H](Cc3ccc(O)cc3)CN3CCCC3CN3C(=S)NC[C@@H]3Cc3ccc(O)cc3)C[C@@H]2CC(C)C)cc1 (stereo not given in full)	7.8	28.9	14.3	20.7	26.9	53.8
CN(C)c1ccc2c(c1)[C@H]1C[C@@H](CC(=O)NCC3CC3)O[C@@H](CO)[C@H]1O2	·	·	·	·	3.7	10.9
O=C(C[C@H]1C[C@@H]2c3cc(NC(=O)C4CCOCC4)ccc3O[C@@H]2[C@@H](CO)O1)NCc1ccc(Oc2ccccc2)cc1	·	·	·	·	17.8	77.9*
CC(C)C(=O)Nc1ccc2c(c1)C(=O)N(C)[C@@H]1CC[C@H](CC(=O)NCCCN(C)C)O[C@@H]1CO2	·	·	·	·	-9.2	3.6
COc1ccc(S(=O)(=O)N(C)C[C@H]2OCCCC[C@@H](C)Oc3ccc(NC(=O)Nc4ccc(C(F)(F)F)cc4)cc3C(=O)N([C@@H](C)CO)C[C@@H]2C)cc1	·	·	·	·	63.5*	54.9
CC(C)Oc1ccc(C(CCNCc2ccc(O)cc2)c2ccccc2)cc1 (stereo not given)	4.5	86.4*	106.1*	26.5	?	25.4
CCC(C)NC(=O)c1c(N)n(/N=C/c2ccccn2)c2nc3ccccc3nc12 (stereo not given)	-0.8	4.7	47.2	1.3	·	·
Cc1cccc(N2CC(O)(c3cccs3)[N+]3=C2CCCC3)c1C (stereo not given)	-0.2	-7.3	0.3	90.0*	0.6	17.5
c1ccc(Nc2ncnc3sc4c(c23)CCC4)cc1	5.6	-7.4	6.3	-6.0	·	·
NC1=NC[C@H](Cc2ccccc2)N1CCCCC1CCCCC1	3.4	-9.4	70.7*	63.6	26.0	6.9
CCOc1ccc(-c2nnc(-c3ccccc3)n2-c2ccccc2)cc1	5.5	-28.0	-85.7	-18.8	·	-39.0
COC(=O)c1cccc(NC(=O)Nc2ccc(Cl)cc2)c1	-5.8	-10.5	-147.0	-40.3	75.3*	-63.5
C[C@H](CO)N1C[C@H](C)[C@H](CN(C)S(C)(=O)=O)OCCCC[C@H](C)Oc2ccc(NC(=O)Nc3ccc(F)cc3)cc2C1=O	·	·	·	·	-6.0	19.0
O=C(C[C@H]1C[C@H]2c3cc(NS(=O)(=O)c4ccc(F)cc4)ccc3O[C@H]2[C@H](CO)O1)NCc1ccc(-c2ccccc2)cc1	·	·	·	·	30.8	83.8*
COCCN1C(=O)Cc2c1nc(N)c1c(N)nc(N3CCN(c4ccc(F)cc4)CC3)c(C#N)c21	10.2	0.8	24.0	-1.0	-0.7	0.1
CC1=C(/C=C/C(C)=C/C=C/C(C)=C\C(=O)O)C(C)(C)CCC1	8.3	-33.5	-20.3	-7.9	4.3	-6.2
C/C=C/c1ccc2c(c1)O[C@H](CN(C)Cc1cccnc1)[C@@H](C)CN([C@H](C)CO)S2(=O)=O	·	·	·	·	7.7	·
Cc1ccc(-n2c(-c3ccccc3)c[n+]3c2CCC3)cc1	4.8	26.4	-17.3	77.7	20.2	52.2
Cc1ccoc1C(=O)Nc1ccc2ccccc2c1	-11.5	-3.3	-106.0	14.7	51.4*	4.4
Oc1ccc(CN2CCc3ccccc3C2)c2cccnc12	10.6	71.0*	94.5*	84.4*	·	·
O=S(=O)(c1ccc(S(=O)(=O)N2CCCC2)cc1)N1CCCCCC1	-0.2	10.4	5.2	-3.2	-5.6	·
COc1ccc(C(=O)/C=C/c2ccccc2F)c(OC(=O)c2ccc([N+](=O)[O-])cc2)c1	27.9*	-6.3	-83.1	-29.8	·	-55.7
Cc1nn(C)c(C(=O)NCc2ccc(Cl)cc2)c1Cl	-4.9	10.0	-24.4	86.1*	·	-13.3
OC[C@H]1O[C@@H](Oc2ccc(O)cc2)[C@H](O)[C@@H](O)[C@@H]1O	0.6	13.8	6.7	87.7*	5.2	-1.7
Cc1onc(-c2ccccc2)c1C(=O)Nc1ncc([N+](=O)[O-])s1	5.3	3.4	33.8	4.3	19.4	20.4
SMILES	ABHD5-PLIN5 inh	MITF TRPM1 inh	Peg3 promoter	Shn3 3UTR inh	EWS-Fli block	PAX8 inh HTS
C[C@@H]1CCCCO[C@H](CN(C)C(=O)c2ccncc2)[C@H](C)CN([C@H](C)CO)C(=O)c2cc(NS(=O)(=O)c3ccc(F)cc3)ccc2O1	·	·	·	·	-1.6	3.4
OCCOCCN1CCN(C2=Nc3ccccc3Sc3ccccc32)CC1	22.6*!	1.0	-15.1	-1.9	-4.3	-0.2
O=c1[nH]c2cc3c(cc2cc1CN(Cc1ccccc1)Cc1nnnn1Cc1ccco1)OCCO3	33.6*	-14.5	-12.9	2.1	·	·
COC(=O)C1=CN(c2ccc(OC)cc2OC)C(N)=C(C#N)C1c1cccc([N+](=O)[O-])c1 (stereo not given)	-7.8	·	·	·	56.7*	28.3
CCCOc1ccc(/C=C2/C(=O)ON=C2C)cc1OCC	2.6	10.6	50.4*	13.1	25.7	29.1
NCC[C@@H]1CC[C@H](NS(=O)(=O)Cc2ccccc2)[C@H](CO)O1	·	·	·	·	0.6	2.3
CO[C@@H]1CC[C@@H]2CCN(C)C(=O)CCCN(C)C(=O)c3cccc(C#N)c3OC[C@H]1O2	·	·	·	·	5.5	2.0
COc1ccccc1-c1ccc2c(c1)O[C@H](CN(C)Cc1ccc3c(c1)OCO3)[C@H](C)CN([C@H](C)CO)S2(=O)=O	·	·	·	·	1.7	66.8*
NS(=O)(=O)c1ccc(CCNCc2cc(Br)ccc2OCc2ccccc2F)cc1	-1.7	5.3	12.7	85.7*	13.8	24.1
O=C(NCC[C@@H]1CC[C@@H](NC(=O)C2CCCC2)[C@H](CO)O1)c1cc(Cl)cc(Cl)c1	·	·	·	·	2.4	17.0
COc1ccc2[nH]c(=O)c(CN(Cc3cccs3)S(=O)(=O)c3cccc4nsnc34)cc2c1	3.1	10.9	65.9*	55.6	·	·
O=C(C[C@H]1CC[C@@H](NC(=O)Cc2ccccn2)[C@H](CO)O1)NCCc1ccncc1	·	·	·	·	3.9	-0.2
COc1ccc(NC(=O)N(C)C[C@@H]2Oc3ccc(NS(=O)(=O)c4ccccc4)cc3CC(=O)N([C@@H](C)CO)C[C@@H]2C)cc1	·	·	·	·	-3.4	·
CCCCCc1cc(=O)oc2c(C(CCN3CCCC(C)C3)c3cc(OC)c(OC)c(OC)c3)c(OC)cc(OC)c12 (stereo not given)	14.9	72.7*	101.3*	39.0	·	·
C[C@@H]1CN([C@@H](C)CO)C(=O)c2cc(NS(=O)(=O)c3ccc(F)cc3)ccc2O[C@@H](C)CCCCO[C@H]1CN(C)Cc1ccc(C(F)(F)F)cc1	·	·	·	·	26.9	97.0*
CCNC(=O)C[C@H]1CC[C@H]2[C@@H](COc3ccc(NC(=O)Nc4cccc(C#N)c4)cc3C(=O)N2C)O1	·	·	·	·	5.2	-1.6
COCC(=O)Nc1ccc2c(c1)OC[C@H](C)N(C(=O)c1ccncc1)C[C@@H](C)[C@@H](OC)CN(C)C2=O	·	·	·	·	-7.3	·
NS(=O)(=O)c1ccc(N2CCN(C(=O)c3ccco3)CC2)nc1	-10.6	-6.6	51.1*	3.3	0.8	-8.4
COc1ccc(S(=O)(=O)Nc2ccc3c(c2)C(=O)N([C@H](C)CO)C[C@@H](C)[C@@H](CN(C)S(C)(=O)=O)O3)cc1	·	·	·	·	7.9	·
CO[C@H]1CN(C)C(=O)c2cc(NS(=O)(=O)c3ccccc3)ccc2OC[C@H](C)N(C(=O)NC(C)C)C[C@H]1C	·	·	·	·	6.0	7.4
CC(Oc1ccccc1)C(=O)Nc1nc(-c2ccccn2)cs1 (stereo not given)	-0.4	62.5*	33.4	77.2	23.3	56.7
C[C@H]1CN([C@@H](C)CO)C(=O)c2cccc(NC(=O)Nc3cccc4ccccc34)c2O[C@@H]1CN(C)S(=O)(=O)c1cccs1	·	·	·	·	0.8	·
O=C(C[C@@H]1C[C@H]2c3cc(NC(=O)C4CCOCC4)ccc3O[C@H]2[C@@H](CO)O1)NCc1ccc(Oc2ccccc2)cc1	·	·	·	·	-7.2	-6.4

Bioassay records deposited in PubChem BioAssay by several laboratories.
